Measured values as given in PubChem BioAssay.
Where “and” joins values, the source holds several entries; their conditions need not be identical. Identical values can stand only once. Where a structure was tested more than once in an assay, its records may differ in their call. Calls of active or inactive are those of the source. Unless noted, how the calls were made is not given here.

Legend:
[1] = compounds altering circadian rhythm period length – cell-based, LOPAC library, luminescence reporter (AID 2774); conditions: circadian reporter cells, at 7 µM, actives lie on both sides;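 further: values are relative to mean of DMSO wells on each plate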
[2] = system: Hepatitis C virus NS3 helicase; experiment: blockers of NS3h binding to ssDNA – biochemical, fluorescence polarization, LOPAC1280 library, primary screen (AID 687035; in the data active means inhibition above about 37%); conditions: Purified HCV NS3 helicase, Cy5-dT15 ssDNA binding fluorescence polarization; stronger effect = higher value; concentration not given here
[3] = compounds altering Cy5-DNA-NS3h complex signal – biochemical, LOPAC1280, artefact control for HCV NS3 helicase inhibitor project (AID 687037); conditions: Cy5-DNA-NS3h complex fluorescence interference counterscreen
[4] = system: Aerobactin synthetase IucA (Klebsiella pneumoniae); experiment: inhibition of K. pneumoniae IucA enzyme – biochemical, Tocris library, absorbance (AID 1345561); conditions: purified IucA enzyme assay, absorbance (OD) read-out; stronger effect = lower value;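 tested at 8 µM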;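 further: 100% = enzyme without compound and 0% = no enzyme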
[5] = viability loss with induced miR-34 in A549 – imaging, A549 dox-inducible miR-34, nuclei and caspase counts, primary screen (AID 1347080;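 active means compounds whose cell count with miR-34 switched on is under 0.7 times the count with it off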); conditions: A549 miR-34 inducible, Hoechst nuclei count, 48 h
[6] = blockers of cellular phospholipid synthesis – cell-based, LOPAC library, screen 4, primary screen (AID 1347384); conditions: animal cells, phospholipid biosynthesis inhibition screen; at 10 µM
[7] = galactose survival enhancers in mitochondrial complex I cybrids – cell-based, galactose medium, ATP luminescence, primary screen (AID 1645843;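 active means z-score of at least 1.8 in each of two replicates, scored against plate mean and spread of sample wells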;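 further: positive z means more ATP and so rescue of galactose-driven cybrid death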); conditions: complex I mutant cybrid cells, 72 h, stronger effect = higher value
[8] = compounds altering viability of human ES cells (AID 493140); conditions: human embryonic stem cell survival screen; stronger effect = higher value;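 further: cells exposed to compounds for four days before counting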
[9] = chitosan synthesis blockers in C. neoformans – flow cytometry, Cibacron Brilliant Red staining (AID 1347148); conditions: Cryptococcus neoformans chitosan, stronger effect = lower value; at 10 µM unless noted;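 further: compound exposure lasted three days at 37 degrees C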
[10] = MELAS cybrid and Rieske KO viability enhancers – cell-based, MELAS cybrids, Rieske KO mouse fibroblasts, CellTiter-Glo, primary screen (AID 1508586;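 active means mean z-score across replicates of 1.96 or higher in either the MELAS or the Rieske mutant cell line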;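 further: z relative to plate mean and SD of compound and empty wells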); conditions: low glucose
[11] = stronger effect = lower value, cell number ratio, induced over uninduced
[12] = measured here: relative caspase fold change +Dox/-Dox
[13] = measured here: total cells with miR-34 induction, stronger effect = lower value
[14] = measured here: total cells without miR-34 induction
[15] = MELAS cybrid survival, CellTiter-Glo 48 h, stronger effect = higher value
[16] = Rieske KO mouse fibroblast survival, CellTiter-Glo 72 h

For `Cc1cccc(C(=O)NCN2CCN(c3ccccc3C#N)CC2)c1`, the period change [1] was 0.095 h (inactive), the inhibition [2] was -3% (inactive) and the fluorescence ratio (interference) [3] was 1 (inactive). The remaining activity [4] was 92.5% (inactive), the fold change [5, 11] was 0.97 (inactive) and 0.957 (inactive) and the fold change [5, 12] was 0.725 and 1.8. For the same compound, the cell count [5, 13] was 9570 and 9300, the cell count [5, 14] was 9870 and 9720 and the outcome [6] was “inactive”. For the same compound, the z-score [7] was -0.125 (inactive) and 0.395 (inactive).

In the case of `NC[C@@H]1O[C@H](C23CC4CC(CC(C4)C2)C3)Cc2c1ccc(O)c2O`, the period change [1] is reported as 0.01 h (inactive), the inhibition [2] is reported as -3% (inactive) and the fluorescence ratio (interference) [3] is reported as 0.9 (inactive). For the same compound, the remaining activity [4] was 123% (inactive), the fold change [5, 11] was 1.09 (inactive) and 0.908 (inactive) and the fold change [5, 12] was 1.75 and 0.979. The cell count [5, 13] was 4260 and 7980, the cell count [5, 14] was 3890 and 8790 and the outcome [6] was “inactive”. The z-score [7] was -1.5 (inactive) and -0.775 (inactive).

With `N[C@@H](CS(=O)O)C(=O)O` the period change [1] was 0.04 h (inactive), the inhibition [2] was -5% (inactive) and the fluorescence ratio (interference) [3] was 0.9 (inactive). The remaining activity [4] was 124% (inactive), the fold change [5, 11] was 1.01 (inactive) and 0.998 (inactive) and the fold change [5, 12] was 1.54 and 0.698. The cell count [5, 13] was 10700 and 8340, the cell count [5, 14] was 10600 and 8360 and the outcome [6] was “inactive”. The z-score [7] was 0.58 (inactive) and 0.25 (inactive).

With `CNC(=O)c1cc2c(cn1)[nH]c1ccccc12` the period change [1] was -0.24 h (inactive), the inhibition [2] was 0% (inactive) and the fluorescence ratio (interference) [3] was 1 (inactive). The remaining activity [4] was 99.6% (inactive), the fold change [5, 11] was 0.95 (inactive) and 0.891 (inactive) and the fold change [5, 12] was 1.84 and 0.981. The cell count [5, 13] was 8950 and 7610, the cell count [5, 14] was 9420 and 8540 and the outcome [6] was “inactive”. The z-score [7] was 2.76 (active) and 1.85 (inactive).

In the case of `CC#CCOC(=O)c1c(C)nc2sc3c(c2c1N)CCC(O)C3` (stereo not given), the period change [1] is reported as -0.09 h (inactive), the inhibition [2] is reported as -3% (inactive) and the fluorescence ratio (interference) [3] is reported as 1 (inactive). For the same compound, the remaining activity [4] was 102% (inactive), the fold change [5, 11] was 0.861 (inactive) and 0.824 (inactive) and the fold change [5, 12] was 0.901 and 1. For the same compound, the cell count [5, 13] was 7740 and 5720, the cell count [5, 14] was 8990 and 6940 and the outcome [6] was “inactive”. The z-score [7] was -1.22 (inactive) and -0.71 (inactive).

For `COC(=O)[C@H](NC(=O)c1cc(-c2ccccc2)nc2ccccc12)c1ccccc1`, the period change [1] was -0.11 h (inactive), the inhibition [2] was -1% (inactive) and the fluorescence ratio (interference) [3] was 1 (inactive). For the same compound, the remaining activity [4] was 100% (inactive), the fold change [5, 11] was 1 (inactive) and 0.927 (inactive) and the fold change [5, 12] was 0.906 and 0.535. For the same compound, the cell count [5, 13] was 9010 and 8560, the cell count [5, 14] was 8980 and 9240 and the outcome [6] was “inactive”. The z-score [7] was 0.22 (inactive) and -0.03 (inactive).

With `N#Cc1cc2nc(O)c(O)nc2cc1[N+](=O)[O-]` the period change [1] was 0.03 h (inactive), the inhibition [2] was -1% (inactive) and the fluorescence ratio (interference) [3] was 1 (inactive). The remaining activity [4] was 114% (inactive), the fold change [5, 11] was 1.02 (inactive) and 0.856 (inactive) and the fold change [5, 12] was 1.08 and 1.89. The cell count [5, 13] was 9680 and 8420, the cell count [5, 14] was 9500 and 9840 and the outcome [6] was “inactive”. For the same compound, the z-score [7] was 0.385 (inactive) and 0.185 (inactive).

With `CCn1c(=O)[nH]c2cc(Cl)c(Cl)cc21` the period change [1] was 0.01 h (inactive), the inhibition [2] was -2% (inactive) and the fluorescence ratio (interference) [3] was 1 (inactive). For the same compound, the remaining activity [4] was 114% (inactive), the fold change [5, 11] was 0.936 (inactive) and 0.878 (inactive) and the fold change [5, 12] was 1.34 and 0.845. The cell count [5, 13] was 8830 and 7930, the cell count [5, 14] was 9440 and 9020 and the outcome [6] was “inactive”. The z-score [7] was 0.275 (inactive) and 0.885 (inactive).

In the case of `CC(C)(CO)Cc1cc(C(C)(C)C)c(O)c(C(C)(C)C)c1`, the period change [1] is reported as 0.05 h (inactive), the inhibition [2] is reported as 0% (inactive) and the fluorescence ratio (interference) [3] is reported as 1 (inactive). The remaining activity [4] was 101% (inactive), the fold change [5, 11] was 1.04 (inactive) and 0.971 (inactive) and the fold change [5, 12] was 1.88 and 0.81. For the same compound, the cell count [5, 13] was 7090 and 8690, the cell count [5, 14] was 6800 and 8950 and the outcome [6] was “inactive”. For the same compound, the z-score [7] was -1.4 (inactive) and -0.73 (inactive).

With `COc1ccc2c(c1)c(CC(=O)N1CCOCC1)c(C)n2C(=O)c1ccc(Cl)cc1` the period change [1] was -0.115 h (inactive), the survival [8] was 105 (inactive) and the remaining activity [4] was 123% (inactive). The fold fluorescence [9] was 2.56 (active), the z-score [10, 15] was -0.237 (inactive) and the z-score [10, 16] was -0.286. For the same compound, the z-score [7] was -0.295 (inactive).

In the case of `NC(=O)CNCCC(c1ccccc1)c1ccccc1`, the period change [1] is reported as -0.275 h (inactive), the inhibition [2] is reported as 0% (inactive) and the fluorescence ratio (interference) [3] is reported as 1.1 (inactive). The remaining activity [4] was 72.6% (inactive), the fold change [5, 11] was 0.993 (inactive) and 0.866 (inactive) and the fold change [5, 12] was 1.46 and 1.33. For the same compound, the cell count [5, 13] was 9880 and 8250, the cell count [5, 14] was 9950 and 9520 and the outcome [6] was “inactive”. For the same compound, the z-score [7] was -0.185 (inactive) and 0.085 (inactive).

For `CC(C)[C@@H]1CC[C@@H](C)C[C@@H]1P(=O)(c1ccccc1)c1ccccc1`, the inhibition [2] was 2% (inactive), the fluorescence ratio (interference) [3] was 1 (inactive) and the remaining activity [4] was 100% (inactive). The fold change [5, 11] was 0.961 (inactive) and 0.925 (inactive), the fold change [5, 12] was 0.895 and 1.06 and the cell count [5, 13] was 8530 and 7980. For the same compound, the cell count [5, 14] was 8880 and 8620, the outcome [6] was “inactive” and the z-score [7] was 0.1 (inactive) and -0.24 (inactive).

In the case of `O=C(Nc1ccccc1)c1cc([N+](=O)[O-])ccc1Cl`, the period change [1] is reported as -0.23 h (inactive), the inhibition [2] is reported as -5% (inactive) and the fluorescence ratio (interference) [3] is reported as 1 (inactive). For the same compound, the remaining activity [4] was 120% (inactive), the fold fluorescence [9] was 3.58 [at 180.7 µM] (inactive) and the outcome [6] was “inactive”. For the same compound, the z-score [10, 15] was -0.372 (inactive), the z-score [10, 16] was 0.0531 and the z-score [7] was -0.715 (inactive) and -0.72 (inactive).

In the case of `O=C1NC(c2cccc([N+](=O)[O-])c2)=CCN1c1ccccc1O`, the period change [1] is reported as -0.125 h (inactive), the inhibition [2] is reported as -4% (inactive) and the fluorescence ratio (interference) [3] is reported as 1 (inactive). The remaining activity [4] was 111% (inactive), the fold change [5, 11] was 0.967 (inactive) and 1.03 (inactive) and 0.928 (inactive) and the fold change [5, 12] was 1.12 and 1.35 and 0.882. For the same compound, the cell count [5, 13] was 10200 and 5990 and 8100, the cell count [5, 14] was 10600 and 5810 and 8730 and the outcome [6] was “inactive”. The z-score [7] was -0.245 (inactive) and 1.08 (inactive).
